Compounds with a hit are over-represented: about 12% of the library has one in this group of screens.
HP1b binding inh = HP1-beta chromodomain-methylated histone interaction inhibition; P83916; AlphaScreen HP1-beta / biotin-H3K9me3 peptide binding; Potency, µM (top dose mostly 114 µM), without a hit: top-dose activity change, negative = inhibition, actives largely listed as inhibitors; actives 0.56% (n = 390,000); AID 540317; also: potency is read from the fitted curve at half-maximal effect; nearly all actives have a fitted effect of over 70% in size
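Compound inhibition of the preformed complex between 50 nM HP1-beta and 50 nM biotinylated H3K9me3 peptide was read by AlphaScreen. Buffer was PBS pH 7.4 with 0.01% Tween-20. Incubations ran 30 min at room temperature, with 10 ug/mL donor/acceptor beads.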
BAZ2B inh = blocks human BAZ2B | AlphaScreen BAZ2B-H3K14Ac peptide displacement | Potency, µM (top dose mostly 114 µM), inactives show at the top dose activity change, negative = inhibition, usual class: inhibitors | actives 4.4% (n = 360,000); also: potency is read from the fitted curve at half-maximal effect; % is scaled to controls: 0 for no effect and ±100 for the full control effect; nearly all actives have a fitted effect of over 60% in size
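AlphaScreen displacement: compounds (up to 110uM) incubated 30 min at room temperature with a preformed 50 nM BAZ2B/50 nM biotinylated H3K14Ac peptide complex in PBS pH 7.4 with Tween-20. Donor and acceptor beads at 10 ug/mL final added, 20 min light-protected before reading.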
PI5P4K alpha inh = inhibitors of human PI5P4K alpha; actives 1.2% (n = 330,000); max response, %; PI5P4Kalpha enzyme, ADP-Glo luminescence, 60 min; hits give low values; AID 652105; P48426; active = max response of -50% or lower; inconclusive = between -30% and -50%; inactive = -30% or higher; also: value at the top dose of about 77 µM; % is scaled to controls: 0 for no effect and ±100 for the full control effect
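PI5P4Kalpha ADP-Glo assay; 5 microM ATP final; 60 min RT reaction; HEPES pH 7.4/EGTA/CHAPS, 5% DMSO; controls lacking substrate or enzyme; luminescent end-point.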
G9a block = G9a (human) methyltransferase inhibition. Q96KQ7. G9a H3K9 monomethylation, AlphaScreen, 2 h. Potency, µM (top dose mostly 102 µM), for the others: at the top dose activity, negative = inhibition, actives largely listed as inhibitors. actives 8.8% (n = 350,000). AID 504332; also: potency is read from the fitted curve at half-maximal effect; % is scaled to controls: 0 for no effect and ±100 for the full control effect; nearly all actives have a fitted effect of over 75% in size
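Readings reflect AlphaScreen signal from monomethyl-H3K9 antibody detection. HMT at 20 nM; substrate b-H3K9 500 nM; cofactor SAM 20 uM; 2 h RT reaction; compounds tested as titrations in qHTS with 15 min preincubation.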
JMJD2A Tudor inh = inhibitors of human JMJD2A Tudor domain; AID 504339; AlphaScreen JMJD2A-Tudor / H3K4me3 peptide binding; actives 4.4% (n = 390,000); Potency, µM (series often up to 114 µM), for the others: at the highest dose activity change, negative = inhibition, most hits filed as inhibitors; O75164; also: potency is read from the fitted curve at half-maximal effect; % is scaled to controls: 0 for no effect and ±100 for the full control effect; nearly all actives have a fitted effect of over 50% in size
Target sequence (O75164 whole entry, looked up, the tested form may be a part): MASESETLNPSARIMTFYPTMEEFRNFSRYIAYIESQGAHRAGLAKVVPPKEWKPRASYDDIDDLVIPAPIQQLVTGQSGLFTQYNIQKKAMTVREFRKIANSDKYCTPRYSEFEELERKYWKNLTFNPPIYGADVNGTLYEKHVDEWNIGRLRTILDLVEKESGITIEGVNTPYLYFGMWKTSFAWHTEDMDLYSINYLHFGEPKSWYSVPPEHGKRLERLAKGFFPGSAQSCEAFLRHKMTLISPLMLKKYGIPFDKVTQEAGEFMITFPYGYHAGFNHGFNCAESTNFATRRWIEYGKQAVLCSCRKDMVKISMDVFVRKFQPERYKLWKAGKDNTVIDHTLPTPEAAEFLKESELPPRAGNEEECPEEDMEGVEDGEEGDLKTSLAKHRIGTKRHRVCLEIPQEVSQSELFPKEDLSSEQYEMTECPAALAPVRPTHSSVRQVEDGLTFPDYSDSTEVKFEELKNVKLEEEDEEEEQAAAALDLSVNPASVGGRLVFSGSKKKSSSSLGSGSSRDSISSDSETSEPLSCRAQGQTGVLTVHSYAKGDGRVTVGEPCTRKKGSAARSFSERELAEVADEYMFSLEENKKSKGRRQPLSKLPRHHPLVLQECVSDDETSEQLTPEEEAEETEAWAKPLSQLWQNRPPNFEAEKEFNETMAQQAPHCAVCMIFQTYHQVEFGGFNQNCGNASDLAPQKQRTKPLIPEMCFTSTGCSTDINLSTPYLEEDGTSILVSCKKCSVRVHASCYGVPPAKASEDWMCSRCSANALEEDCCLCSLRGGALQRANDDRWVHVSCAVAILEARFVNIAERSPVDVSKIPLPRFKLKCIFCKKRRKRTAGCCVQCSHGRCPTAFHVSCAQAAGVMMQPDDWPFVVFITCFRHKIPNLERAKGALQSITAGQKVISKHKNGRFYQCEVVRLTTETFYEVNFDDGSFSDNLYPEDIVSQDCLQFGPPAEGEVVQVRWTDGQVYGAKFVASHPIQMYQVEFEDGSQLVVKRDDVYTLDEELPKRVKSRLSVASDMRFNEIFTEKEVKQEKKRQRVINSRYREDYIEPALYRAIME
PLK1 PBD block = blocks phosphopeptide binding to human PLK1 polo-box domain; P53350; Plk1 PBD binding of FITC phosphopeptide, fluorescence polarization; Potency, µM, for the others: max response, negative = inhibition, most hits filed as inhibitors; actives 2.8% (n = 360,000); also: potency is read from the fitted curve at half-maximal effect; series mostly up to about 57 µM; % is scaled to controls: 0 for no effect and ±100 for the full control effect; nearly all actives have a fitted effect of over 65% in size
An asterisk follows results filed as active; [ ] = another dose, or the depositor's remark. Unless noted, calls follow the shape of the dose curve; as a rule, active = well fitted curve in the direction sought with a large enough effect; inconclusive = small, poorly fitted or top-dose-only effect, or another doubt; inactive = no such curve, though single readings can be large; an effect the other way counts as inactive or inconclusive.

`COc1cccc(-c2nc(CS(=O)(=O)CC(=O)NC3CCCC3)c(C)o2)c1` gave HP1b binding inh 22.2%, BAZ2B inh -14.7%[57.1 µM], PI5P4K alpha inh 0.6, G9a block inconclusive, JMJD2A Tudor inh -9.8% and PLK1 PBD block -8.0%.
Screening C(=N\Nc1nncc2ccccc12)/c1ccccn1 returned HP1b binding inh 11.4%, BAZ2B inh 25.1µM*, PI5P4K alpha inh -3.4, G9a block -5.9%, JMJD2A Tudor inh 79.4µM* and PLK1 PBD block -10.9%.
Screening O=C(NC1CC(=O)N(c2ccc(Cl)cc2)C1)C(=O)c1c[nH]c2ccccc12 (stereo not drawn) returned HP1b binding inh 4.5%, BAZ2B inh -0.6%, G9a block -4.5%[59 µM] and JMJD2A Tudor inh -15.3%.
For N#Cc1c(NCCCO)nc(-c2ccco2)c2c1CCCC2 the results were HP1b binding inh 25.4%, BAZ2B inh 6.0%, PI5P4K alpha inh -12.4, G9a block 3.16µM*, JMJD2A Tudor inh 15.2% and PLK1 PBD block -19.6%.
For CCOC(=O)Cn1c(=O)c(-c2cc(Br)ccc2N)nc2ccccc21 the results were HP1b binding inh 54.2%, BAZ2B inh -26.5%, PI5P4K alpha inh 4.9, G9a block 7.3%, JMJD2A Tudor inh -10.8% and PLK1 PBD block -8.6%.
Screening Cc1cc(/C=C2/C(=O)N(C)C(=S)N2C)ccc1N1CCCC1 returned HP1b binding inh 35.5µM*, BAZ2B inh 14.1µM*, PI5P4K alpha inh 1.0, G9a block 8.91µM*, JMJD2A Tudor inh 14.1µM* and PLK1 PBD block 15.9%.
CCSC1=N/C(=C\c2ccc(-c3ccccc3[N+](=O)[O-])o2)C(=O)S1 was read as HP1b binding inh 10µM*, BAZ2B inh 7.94µM*, PI5P4K alpha inh 1.3, G9a block 46.5%[0.501 µM], JMJD2A Tudor inh inconclusive and PLK1 PBD block -18.2%.
CCc1ccc(C2CC(c3ccccc3Cl)Nc3nc(N)nn32)cc1 (stereo not drawn) was read as HP1b binding inh 31.5%, BAZ2B inh -12.7%, PI5P4K alpha inh -18.9, G9a block 11.2µM*, JMJD2A Tudor inh -26.1% and PLK1 PBD block -15.1%.
Screening CCOC(=O)C1CCCN(C(=O)c2sc(-c3ccccc3)nc2C)CC1 (stereo not drawn) returned PI5P4K alpha inh 2.1 and PLK1 PBD block 8.3%.
Screening O=C(CSc1nnc(-c2ccccc2O)o1)N1CCOCC1 returned HP1b binding inh -19.7%, BAZ2B inh 79.4µM*, PI5P4K alpha inh -6.5, G9a block -10.6%, JMJD2A Tudor inh 56.2µM* and PLK1 PBD block -5.5%.
Cc1cc(C)c(S(=O)(=O)Nc2ccc(-c3cn4ccccc4n3)cc2)c(C)c1 was read as HP1b binding inh -10.3%, BAZ2B inh inconclusive, PI5P4K alpha inh 0.4, G9a block inconclusive, JMJD2A Tudor inh inconclusive and PLK1 PBD block 0.3%.
Screening COC(=O)c1c(N2C(=O)CC(Sc3ccccc3C(=O)O)C2=O)sc2c1CCCC2 (stereo not drawn) returned HP1b binding inh 6.8%, BAZ2B inh 50.1µM*, PI5P4K alpha inh -22.2, G9a block 1.41µM*, JMJD2A Tudor inh -29.4% and PLK1 PBD block 23.8µM*.
Nc1ccccc1C(=O)/C=C/c1ccc2c(c1)OCO2 was read as HP1b binding inh inconclusive, BAZ2B inh 14.1µM*, PI5P4K alpha inh 6.0, G9a block 39.8µM*, JMJD2A Tudor inh 44.7µM* and PLK1 PBD block -3.6%.
`O=C(NC1CC(=O)N(c2ccc(F)cc2)C1)c1ccc2c(c1)OCO2` (stereo not drawn) gave HP1b binding inh 6.5%, BAZ2B inh -0.3%, G9a block 4.8%[59 µM] and JMJD2A Tudor inh -13.3%.
For Cc1cccc(C)c1OCC(=O)Nc1cccc(S(=O)(=O)N2CCCC2)c1 the results were HP1b binding inh 28.4%, BAZ2B inh -29.2%, PI5P4K alpha inh 2.8, G9a block 2.4%, JMJD2A Tudor inh -10.3% and PLK1 PBD block 0.6%.
O=C(O)c1c[nH]c2ccc(S(=O)(=O)N3CCN(c4ccc(F)cc4)CC3)cc2c1=O was read as HP1b binding inh 16.5%, BAZ2B inh inconclusive, G9a block inconclusive, JMJD2A Tudor inh inconclusive and PLK1 PBD block 1.4%.
Screening Cc1nn2c(=O)cc(COc3ccc(/C=C(\C#N)C(=O)Nc4ccccc4)cc3Cl)nc2s1 returned HP1b binding inh 4.3%, BAZ2B inh inconclusive, G9a block -19.9%[59 µM] and JMJD2A Tudor inh -25.5%.
O=C(C1CCCCN1S(=O)(=O)c1ccccc1)N1CCN(Cc2ccccc2)CC1 (stereo not drawn) was read as HP1b binding inh -6.5%, BAZ2B inh -0.5%, G9a block inconclusive, JMJD2A Tudor inh -25.4% and PLK1 PBD block -7.4%.
`CCCCn1nnnc1NCc1cccnc1` gave HP1b binding inh 7.3%, BAZ2B inh -3.6%, PI5P4K alpha inh inconclusive, G9a block -6.3%[59 µM], JMJD2A Tudor inh inconclusive and PLK1 PBD block 2.99µM*.
`COc1ccc(NS(=O)(=O)c2ccc(-c3cnc(C4CC4)o3)cc2)cc1Cl` gave HP1b binding inh 18.7%, BAZ2B inh -33.3%, G9a block -19.3%[59 µM] and JMJD2A Tudor inh -34.1%.
Screening Cc1nc2cc(-c3sccc3-n3cccc3)nn2c(C)c1C returned HP1b binding inh 4.0%, BAZ2B inh inconclusive, PI5P4K alpha inh 18.4, G9a block -35.2%, JMJD2A Tudor inh -16.0% and PLK1 PBD block -7.7%.
O=C(COc1cccc2c1CCN(Cc1ccccc1F)C2=O)N1CCCCC1 was read as HP1b binding inh 22.3%, BAZ2B inh -13.3%, PI5P4K alpha inh -3.3, G9a block -30.9%, JMJD2A Tudor inh 6.2% and PLK1 PBD block 4.6%.
Cc1cc(C)c2sc(N(CCCN(C)C)C(=O)CN3C(=O)c4ccccc4C3=O)nc2c1 was read as HP1b binding inh 63.3%, BAZ2B inh inconclusive, PI5P4K alpha inh 11.8, G9a block 50.1µM*, JMJD2A Tudor inh -14.0%[11.4 µM] and PLK1 PBD block -9.6%.
`CCOc1cccc(OCCCn2c(-c3ccc(Br)cc3)nc3ccccc3c2=O)c1` gave HP1b binding inh 100.7%, BAZ2B inh 6.9%, G9a block 1.3%[59 µM] and JMJD2A Tudor inh 39.4%.
Screening COc1cccc(OC)c1C(=O)NC(=S)Nc1cc(-c2nc3ccccc3[nH]2)ccc1Cl returned HP1b binding inh inconclusive, BAZ2B inh -11.4%, PI5P4K alpha inh -25.4, G9a block inconclusive, JMJD2A Tudor inh -35.9% and PLK1 PBD block 9.47µM*.
Screening CN(CCCC(=O)O)c1ccc(N=Nc2ccc([N+](=O)[O-])cc2)cc1 returned HP1b binding inh 11.2µM*, PI5P4K alpha inh -26.4, JMJD2A Tudor inh 22.4µM* and PLK1 PBD block -25.8%.

Assay outcomes deposited in PubChem by National Center for Advancing Translational Sciences (NCATS).
